# The whole screen tested about 69,000 compounds, of which about 420 (0.61%) showed an effect of 50% or more. The full list was thinned out, with strong results kept by preference.
# Biological target: T1, Histidine--tRNA ligase (Leishmania infantum) (UniProt A4I591)
# T1 sequence (whole entry): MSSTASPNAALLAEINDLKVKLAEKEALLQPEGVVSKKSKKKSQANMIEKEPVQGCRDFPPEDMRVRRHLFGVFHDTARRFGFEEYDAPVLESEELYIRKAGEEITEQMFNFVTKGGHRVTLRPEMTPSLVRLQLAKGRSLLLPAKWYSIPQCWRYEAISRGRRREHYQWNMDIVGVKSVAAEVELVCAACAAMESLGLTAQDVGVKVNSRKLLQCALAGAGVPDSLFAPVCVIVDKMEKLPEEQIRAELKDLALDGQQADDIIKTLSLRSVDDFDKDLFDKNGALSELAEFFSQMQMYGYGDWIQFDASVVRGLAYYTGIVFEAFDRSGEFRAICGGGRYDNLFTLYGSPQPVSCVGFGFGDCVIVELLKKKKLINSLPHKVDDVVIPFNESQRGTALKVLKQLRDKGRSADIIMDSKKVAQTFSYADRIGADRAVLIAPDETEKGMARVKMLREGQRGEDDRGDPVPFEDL
# Test: Leishmania infantum Histidine tRNA synthetase (LdHisRS)
# Format: functional
# Design: scale not given: in the data most compounds retested in dose-response had high values
# Conditions: 30 µM
row,Compound,Percent Effect [%]
1,Cc1ccc(OCc2occc2C(=O)N2C[C@@H]3[C@@H](CN(C)C)[C@@H]3C2)cc1,15.9
2,Cc1ccc(C(=O)N2CC[C@@]3(O)CCN(C(=O)N(C)C)C[C@H]3C2)cc1Cl,-2.13
3,O=C1NCC(C(=O)Nc2ccc(=O)n(Cc3ccccc3Cl)c2)N1 (stereo not drawn),92.8
4,COCCC(=O)N1C[C@H]2CCC[C@@]2(COC)C1,5.77
5,c1cc(CN2CC[C@@H]3[C@@H](CO[C@H]3CN3CCOCC3)C2)cs1,18.1
6,O=C(CC1CC1)N[C@@H]1CN(C(=O)c2ccsc2)C[C@@H]2CCCO[C@@H]21,0.901
7,Cc1noc([C@@H]2C[C@@H]3CCN(c4nnc(C)s4)C[C@H]3O2)n1,13.5
8,O=C(NC[C@H]1CC[C@H](c2ccnc3ncnn32)CC1)c1ccccn1,7.04
9,COc1ccc(C2CC(=O)Nc3nc(N4CCOCC4)sc32)c(OC)c1 (stereo not drawn),115
10,COc1ccc(CN2C[C@@H]3OCCN(CCN(C)C)[C@@H]3C2)cc1,15.6
11,Cc1cnc(N2CC[C@@]3(O)CCCC[C@H]3C2)nc1-c1ccnn1C,-3.33
12,O=C1[C@@H]2C[C@H](O)CCN2C(=O)CN1CCSc1ccccn1,17.6
13,Cn1cc(NC(=O)N2CCC(Cc3ccccc3)CC2)ccc1=O,101
14,Cc1n[nH]c(SCC(=O)N2C[C@H]3CC[C@@H]2CN(c2ncccn2)C3)n1,9.38
15,Cc1nn(C)c(C)c1-c1cc(-c2cnn(C)c2C2CC2)c(C#N)c(N)n1,19
16,O[C@]1(c2ccccn2)CC[C@@H]2CN(Cc3cccc4ncccc34)C[C@@H]21,27.8
17,Cc1cc(=O)n(C)cc1NC(=O)Cc1cc(F)ccc1F,107
18,O=C(c1cc(=O)n(-c2ccccc2)[nH]1)N1CCOCC(O)C1 (stereo not drawn),6.2
19,CC(C)NC(=O)N1CC[C@H]2N(C)CC[C@@]2(C(=O)Nc2cccnc2)CC1,9.91
20,Cc1ccc(S(=O)(=O)Nc2ccc(-n3cccc3C(=O)O)c(C)c2)cc1,6.25
21,CC(C)n1nc2c(cc1=O)CN(Cc1nnc(C3CC3)o1)CC2,24.5
22,c1ccc2c(c1)CN(c1ncnc3c1CCNC3)CCO2,16.1

row,Compound,Percent Effect [%]
1,CCCOCC1CCN(C(=O)Cn2cccc(C(F)(F)F)c2=O)C1 (stereo not drawn),12
2,CNC(=O)CN1CC[C@H]2CN(C(=O)c3cc[nH]n3)C[C@H]2C1,16.7
3,O=c1[nH]c2cc3c(cc2cc1CN1CCCC1c1ccccn1)CCC3 (stereo not drawn),43.4
4,CCC(CC)C(=O)Nc1ccc2oc(=O)n(CCN(C)C)c2c1,15.2
5,c1ccc(Oc2cccc(OC34CCCN(CC3)C4)c2)cc1 (stereo not drawn),51
6,CCn1cc(CNc2ccc(Br)c(OC)c2)cn1,16.9
7,CN(CCCOc1ccccc1Cl)C(=O)CN1C(=O)CCNC1=O,14.2
8,Cc1noc(C)c1C(=O)N1C[C@H]2CCC[C@@]2(COc2ccccn2)C1,17.6
9,COCc1nc2cc(NCc3ccncc3)ccc2o1,100
10,CC(C)NC(=O)c1sc2ccccc2c1[C@H]1CC[C@H](CN)CC1,8.45
11,O=S1(=O)C[C@@H]2[C@H](C1)N(S(=O)(=O)N1CCCC1)CCN2Cc1ccccc1,19.2
12,CC(=O)N1CCCC1c1cccc(Cc2ccccc2F)n1 (stereo not drawn),0
13,NC[C@H]1CC[C@H](C(NC(=O)c2cccc(F)c2)c2ccccn2)CC1 (stereo partly drawn),60
14,CCN(CCN1CCOCC1)C(=O)c1cccnc1,5.71
15,O=C1C[C@H]2[C@@H](CCN2C(=O)Cc2ccccc2)N1Cc1cccnc1,9.62
16,COc1cccc(-c2n[nH]c3c2CN(C(=O)c2ccncc2)CC3)c1,0
17,Cc1ccc(CN2CC[C@@H]3[C@@H](CO[C@H]3CN3CCN(C)CC3)C2)s1,-11.1
18,CCn1nc2c(cc1=O)CN(c1nc3ccccc3s1)CC2,72.7
19,CNC(=O)[C@@H]1CC[C@@H]2[C@@H](CCN2C(=O)N(C)C)O1,0
20,CN1[C@H](CN2CCCC2)C[C@@H]2CN(Cc3ccoc3)CC[C@@H]21,6.84
21,O=C(NCC1CC1)[C@H]1C[C@H]2OCC[C@H]2N(Cc2ccsc2)C1,0
22,Cc1cc(F)ccc1NC(=O)Cn1cc(C(=O)O)ccc1=O,21.7

row,Compound,Percent Effect [%]
1,Cn1cc(CNc2cnn(CC3CCCO3)c2)c(-c2ccncc2)n1 (stereo not drawn),30.7
2,CCn1nc2c(cc1=O)CN(Cc1nc3ccccc3c(=O)[nH]1)CC2,25
3,CC(=O)Cc1c(C)nn(-c2cncc(C(N)=O)c2)c1C,16.5
4,CC(C)c1nc(CN2CCCCC2)cs1,0
5,Cc1cccc(CN2C[C@@H]3COC[C@]3(CNC(=O)C3CCC3)C2)c1,17.8
6,Cc1ccc(CN2CC[C@@H]3[C@@H](CO[C@H]3CN(C)C)C2)o1,10
7,Cc1cc(=O)n(C)cc1NC(=O)Cc1ccc(C(F)(F)F)cc1,107
8,CNC(=O)CN1CCC(CN(C)Cc2ccc(C)cc2C)CC1,2.04
9,c1ccc2c(c1)N(CC1CCOC1)CC21CCN(c2cnccn2)CC1 (stereo not drawn),39.1
10,Cc1cc(=O)n(C)cc1NC(=O)NCc1cccc(F)c1,107
11,Cc1nccn1-c1ccc(NS(=O)(=O)c2cnn(C(C)C)c2)cn1,50.6
12,O=C(Nc1cccn(Cc2ccccc2)c1=O)c1ccncc1F,68.6
13,COc1cccc(N2CCN(Cc3cccc(CCN)c3)CC2=O)c1,60.7
14,O=C(NCc1cccnc1)[C@H]1CC[C@@H]2[C@@H](CCN2c2ncccn2)O1,7
15,CC(C)C(=O)N1CC[C@H]2N(C)CC[C@@]2(C(=O)Nc2ccccc2)CC1,2.7
16,CCc1ccc2c(C3CN(CC4CCC4)C3)ncn2c1,69.8
17,Cc1ncc(CN2Cc3ccccc3O[C@]3(CC[C@H](CO)CC3)C2)cn1,11.1
18,NC(=O)CS(=O)(=O)Cc1csc(-c2ccc(F)cc2)n1,16.9
19,Cc1nc([C@@H]2C[C@@H]3CCN(C(=O)c4ccsc4)C[C@H]3O2)no1,0
20,COc1ccc(CNC(=O)c2ccc(=O)n(C)c2)cc1C,-2.08
21,Cc1ccc(CN2Cc3ccccc3O[C@]3(CC[C@H](CO)CC3)C2)s1,16.5
22,Cc1cccnc1[C@H](C)Nc1nc(-c2cccnc2)nc2c1CNC2,54.3

row,Compound,Percent Effect [%]
1,O=C(c1cccnc1)N1CCN2C[C@H](OCc3ccccc3)C[C@H]2C1,2
2,CN1[C@H]2CC[C@@H]1CN(C(=O)c1nnc3n1CCCC3)CC2,8.89
3,CCCc1ccc(CN2CCC3(CC2)CNC(=O)C3)o1,11.7
4,CCN1CC2(CCOCC2)c2cc(NS(=O)(=O)CC)ccc21,75.2
5,Cc1nc(N)cc(N2CCCC(COc3cccc(F)c3)C2)n1 (stereo not drawn),24.1
6,CCn1nc2c(cc1=O)CN(CC(=O)Nc1cc(C)no1)CC2,15.2
7,CN1CCO[C@@H]2CN(C(=O)NCc3ccccc3)CC[C@@H]2C1,4.54
8,O=C1CC(c2cccnc2)c2c(c(C(=O)O)cn2-c2ccc(Cl)cc2)N1 (stereo not drawn),27.2
9,O=C(c1ccnnc1)N1C[C@@H](OCc2cccnc2)[C@H]2OCCC[C@H]21,22.9
10,Cc1nnc(N2CC[C@H]3O[C@H](C(=O)NCc4ccccn4)CC[C@H]32)s1,20
11,Cc1cnc(C(=O)N2C[C@H]3CC[C@@H]2CN(c2cnccn2)C3)cn1,18.6
12,Cc1ccc(CN2C[C@@H]3CN(CC4CCOCC4)CCO[C@@H]3C2)s1,19
13,CN(CC(O)CO)c1nc(-c2cccnc2)nc2c1CCNC2 (stereo not drawn),7.85
14,O=C(NC1CCCC1)C1Cc2nc(-c3ccsc3)sc2N1CC1CC1 (stereo not drawn),23.6
15,Cc1nnc(NC(=O)NCc2ccoc2)s1,7.69
16,COc1ccccc1C1(CNCc2ccc([S+](C)[O-])cc2)CC1 (stereo not drawn),12.1
17,c1cncc(NCCNC2CCSC2)c1 (stereo not drawn),62.9
18,CCn1nc2c(cc1=O)CN(Cc1nc(-c3ccccn3)no1)CC2,85.1
19,c1ccc(-n2ccc(CNCC3CCCN3c3cccnn3)n2)cc1 (stereo not drawn),25.4
20,Cn1cc(N2C(=O)C[C@@H]3[C@@H]2CCN3C(=O)c2ccco2)cn1,16
21,Cn1nc2c(cc1=O)CN(CC(=O)Nc1nccs1)CC2,48.2
22,CNC(=O)[C@H]1CC[C@@H]2[C@@H](CCN2c2ncccn2)O1,14

row,Compound,Percent Effect [%]
1,CC(C)c1nccn1-c1cccc(C2CCCN(C3CCCC3)C2)n1 (stereo not drawn),22.9
2,NC(=O)c1ccc(N2CCCCC2)c(NC(=O)c2ccc(F)cc2F)c1,18.3
3,O=C(NCc1ccccn1)[C@@]12CCO[C@@H]1CCN(c1ncccn1)C2,15.4
4,Cc1ccc(CN2CC[C@H]3C[C@@H](c4nc(C5CC5)cs4)O[C@@H]3C2)o1,19.8
5,O=C(c1cnnn1-c1ccccc1)N1CCCC(c2ccn[nH]2)C1 (stereo not drawn),15.7
6,Cc1ccc(-c2ncc(C(=O)N3CCCN4CCC[C@H]4C3)c(O)n2)cc1,11
7,NC(=O)NC(=O)CN1CCN(CC2CC2)c2ccccc21,31.2
8,FC1(F)CCN(Cc2ccncc2)CC12CCN(c1cccnc1)C2 (stereo not drawn),19.1
9,O=C(NCc1cccs1)[C@@H]1CC[C@@H]2[C@@H](CCN2c2ncccn2)O1,17.9
10,O=C1[C@H]2CC[C@H](CN(C3CSCCSC3)C2)N1Cc1cscn1,11.4
11,CNC(=O)[C@H]1CO[C@H]2CCN(Cc3ccc4ccccc4n3)C[C@H]2C1,10.5
12,Cc1ccc(CN2C[C@@H]3COC[C@@H](CC(=O)N4CCOCC4)[C@@H]3C2)s1,20.5
13,Cn1nc2c(cc1=O)CN(CC(=O)Nc1cc(C(C)(C)C)no1)CC2,112
14,CN1CCO[C@@H]2CN(C(=O)Cc3cccs3)CC[C@@H]2C1,2.73
15,COCCn1ccc(NC(=O)Nc2ccccn2)n1,13.2
16,O=C(CC1CC1)N[C@@H]1CN(Cc2ccco2)C[C@@H]2CCCO[C@@H]21,17.1
17,CC(C)CC(=O)N1C[C@@H]2CCN(c3ncccn3)C[C@@H]2C1,17.1
18,O=C(CCNCc1cccc(O)c1)N1CCc2sccc2C1,85
19,C[C@H](NS(C)(=O)=O)C(=O)NCc1cc(-c2ccco2)n(CC(F)(F)F)n1,-80
20,Cc1cc(C(=O)NCC(C)C)c2c(C3CCCN3)noc2n1 (stereo not drawn),4.14

# — ChEMBL document CHEMBL3988442, “University of Dundee, Small-Polar-MMV Screening Library” (2021)
